From PubChem
KinaseGlo FLuc = counter-screen: inhibitors of Kinase-Glo firefly luciferase. Q27757. Kinase-Glo luciferase, ATP luminescence, 8 min. Potency, µM (top dose mostly 38.3 µM), usual class: inhibitors. 0.28% of 200,000 active. AID 1379; further: nearly all actives have a fitted effect of over 60% in size
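Luminescence was the read-out, taken after 8-minute incubation at ambient temperature. Luciferase turned over luciferin with 10 uM ATP in imidazole pH 7.2 buffer containing KCl, MgCl2, Tween 20 and BSA.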
FLuc modulator = inhibits or activates purified firefly luciferase, miR-21 counter-screen; purified FLuc, Km substrates, luminescence inhibition; 6.9% of 360,000 active; P08659; Potency, µM (series often up to 57.5 µM), hits mostly inhibitors; further: nearly all actives have a fitted effect of over 55% in size
Target sequence (P08659 whole entry, looked up): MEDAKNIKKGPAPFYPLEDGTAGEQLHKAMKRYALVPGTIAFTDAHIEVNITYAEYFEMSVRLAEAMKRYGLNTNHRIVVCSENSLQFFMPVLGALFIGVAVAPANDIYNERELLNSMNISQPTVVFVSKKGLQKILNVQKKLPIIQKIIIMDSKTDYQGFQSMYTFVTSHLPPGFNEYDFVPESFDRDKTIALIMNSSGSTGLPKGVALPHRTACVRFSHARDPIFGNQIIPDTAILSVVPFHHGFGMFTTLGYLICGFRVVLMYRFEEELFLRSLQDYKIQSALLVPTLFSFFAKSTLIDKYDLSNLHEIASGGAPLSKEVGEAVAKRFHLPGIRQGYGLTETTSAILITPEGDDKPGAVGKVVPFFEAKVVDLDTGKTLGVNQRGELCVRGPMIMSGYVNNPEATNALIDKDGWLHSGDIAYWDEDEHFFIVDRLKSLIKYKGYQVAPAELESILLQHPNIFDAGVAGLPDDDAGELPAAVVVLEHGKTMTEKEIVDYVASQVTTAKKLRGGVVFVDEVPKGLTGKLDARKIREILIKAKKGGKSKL
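Biochemical qHTS of compounds, final roughly 60 µM downward over six points, against 10 nM purified firefly luciferase using Km concentrations of substrates (10 uM D-luciferin, 10 uM ATP) in Tris acetate pH 7.5 buffer; luminescence output.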
Rab9 prom act = Rab9 promoter activation; 2.8% of 320,000 active; AID 485297; Potency, µM (series often up to 9.22 µM), hits mostly activators; Huh7 Rab9 promoter-luciferase reporter, luminescence, 24 h; further: nearly all actives have a fitted effect of over 60% in size
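Huh7 cells stably carrying Rab9 promoter–luciferase reporter, plated 1500 cells/well, compound added after 2 h and incubated 24 h at 37 °C; luciferase luminescence then read after 10 min with detection reagent.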
NPC1 prom act = activators of NPC1 promoter. 2.4% of 320,000 active. Huh7 NPC1 promoter luciferase reporter, 24 h. AID 485313. Potency, µM (doses to about 9.22 µM), hits mostly activators; further: nearly all actives have a fitted effect of over 60% in size
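Luciferase expression driven by the NPC1 promoter was measured in stably transfected Huh7 cells after a 24 h compound incubation, using a luciferase reagent and a luminescence read.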
ELG1 genotox = induces genotoxicity in HEK293T cells with luciferase-tagged ELG1. HEK293T ELG1-luciferase reporter, luminescence, 16 h. Potency, µM (highest dose often 46 µM), actives largely listed as activators. 1.3% of 330,000 active; further: nearly all actives have a fitted effect of over 60% in size
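Genotoxicity was scored as increased ELG1-luciferase reporter signal, measured by ONE-Glo luminescence (30 min, room temperature). Compound or vehicle exposure of the HEK293T reporter cells lasted 16 hr at 37°C.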
SMN2 splice enh = increases expression of the SMN2 splice variant; HEK293 SMN2-luciferase splicing reporter, luminescence, 30-36 h; Potency, µM (highest dose often 46.1 µM), actives largely listed as activators; 2.8% of 210,000 active; AID 1458; further: nearly all actives have a fitted effect of over 55% in size
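HEK293 cells carry an SMN2 minigene-luciferase reporter in which exon 7 inclusion puts luciferase in frame. Cells were seeded at 2000 cells/well, attached for 10-12 hours, then exposed to compounds for 30-36 hours at 37C before ONE-Glo luminescence.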
Numbers stand for hits; . = inactive; ? = inconclusive; / = not tested or not shown; ! = not confirmed by another sample; [ ] = remark or other dose. A selection: hits, their analogues and other compounds. The true share with any hit is near 7.3%. The call rests on the fitted dose curve; in most records, active means well fitted curve in the direction sought with a large enough effect; inconclusive means small, poorly fitted or top-dose-only effect, or another doubt; inactive means no such curve, though single readings can be large; an effect the other way counts as inactive or inconclusive.

SMILES | KinaseGlo FLuc | FLuc modulator | Rab9 prom act | NPC1 prom act | ELG1 genotox | SMN2 splice enh
CCCCC(=O)N/C(N)=N/c1nc2ccccc2o1 | / | 3µM | 1.8µM | 1.3µM | ? | /
CCc1ccccc1NC(=O)CN(C)C(=O)CSc1nnc(Nc2ccc(C)cc2)s1 | . | 9.53µM | . | . | . | .
CSCc1ccc(C(=O)N2CCCC(Nc3ccc4c(c3)OCCO4)C2)o1 (centres undefined) | / | ? | . | . | . | /
O=C1CC(NS(=O)(=O)c2ccc([N+](=O)[O-])cc2)CN1c1ccc2c(c1)OCCO2 (centres undefined) | / | . | . | . | . | /
COc1ccc(-c2nn(-c3ccccc3)cc2C(=O)NCC2CCCO2)cc1 (centres undefined) | / | ? | . | . | . | /
O=C(COc1ccc(F)cc1)Nc1c(C(=O)N2CCC(N3CCCCC3)CC2)oc2ccccc12 | / | . | . | . | . | /
O=C(Nc1nc2ccccc2[nH]1)c1cccs1 | ? | 4.78µM | 1.26µM | 1.26µM | ? | 3.55µM
COc1cc(C(=O)Nc2nnc(SC)s2)c([N+](=O)[O-])cc1OC | . | ? | . | . | . | .
COCCCNC(=O)c1sc2nc(C)c(C(=O)Nc3ccc(C)cc3C)c(-c3ccc(Br)cc3)c2c1N | / | . | / | / | / | .
CCN(CC)C(=O)CSc1ncccc1-c1nc2ccccc2[nH]1 | . | 24µM | . | . | . | /
C[C@@H]1Cc2ccccc2N1NC(=O)c1ccc(Cl)c(S(N)=O)c1 (some centres undefined) | . | / | / | / | / | .
O=C(NC1CC(=O)c2sccc21)c1ccc(Cl)cc1Cl (centres undefined) | . | 16.9µM | 2.82µM | ? | ? | 5.01µM
c1ccc(-n2ncc3c(NCc4ccco4)ncnc32)cc1 | . | 23.9µM | ? | ? | 10.3µM | /
Cc1c(Cl)cccc1Nc1nc(NCCO)c2ccccc2n1 | / | 15µM | . | . | . | /
C=CCn1cc(/C=C2\SC(N3CCOCC3)=NC2=O)c2ccccc21 | / | ? | . | . | . | /
O=C(NOCc1ccccc1)c1ccc(Cl)cc1 | / | 1.2µM | 0.5µM | 0.71µM | ? | /
Cc1cc(NC(=O)c2noc3c2CCCCC3)nn1Cc1ccc(Cl)cc1 | . | 13µM | . | . | . | .
O=c1[nH]c2cc(Cl)c(Cl)cc2[nH]c1=O | . | / | . | . | / | 11µM!
COc1cc(NS(=O)(=O)c2ccc(C)c(C)c2)c(OC)cc1Cl | . | . | . | . | . | .
COC(=O)c1cn(-c2ccccc2)nc1-c1ccc(OC)c(OC)c1 | / | 21µM | . | . | . | /
COc1cccc(N=c2oc3c(C)ncc(CO)c3cc2C(=O)Nc2ccccc2OC)c1 | . | . | . | . | . | .
CCN(CC)c1ccc(/C=N/Nc2nc(C)cc(C)n2)cc1 | / | ? | . | . | . | /
COc1ccc2c(c1)Cc1sc(NC(=O)c3cccs3)nc1-2 | . | ? | 2.8µM | 4µM | ? | ?
Cc1ccc(NC(=O)C2COc3ccccc3O2)cc1C (centres undefined) | / | 19µM | ? | 2.5µM | ? | /
Cc1cc(C(=O)CN2C(=O)NC3(CCCc4ccccc43)C2=O)c(C)n1Cc1ccco1 (centres undefined) | . | ? | . | . | ? | /
SMILES | KinaseGlo FLuc | FLuc modulator | Rab9 prom act | NPC1 prom act | ELG1 genotox | SMN2 splice enh
O=Cc1ccc(OC2OCCOC2Oc2ccc(C=O)cc2)cc1 (centres undefined) | . | . | . | . | . | .
COc1ccc(NC(=S)NC(=O)/C=C/c2ccccc2)cc1 | / | . | . | . | . | /
COc1ccc(CCN(C)C(=O)c2oc3ccccc3c2C)cc1OC | / | . | . | . | . | /
O=C(CCc1nc2ccccc2s1)OCc1ccccc1F | / | . | . | . | . | /
Cc1ccc2c(c1)COc1c3ccc(C(=O)N4CCOCC4)cc3nn1-2 | / | 9.5µM | 1.6µM | 2.5µM | 16µM | /
CC(=O)CSc1ccc(-c2nc3cc(C)c(C)cc3[nH]2)cn1 | . | . | . | . | . | /
CCCc1cc(C(=O)Nc2sc(C)c(CC)c2C#N)no1 | . | . | . | . | . | .
O=C(/C=C/c1ccc(F)cc1)OCC(=O)c1ccc[nH]1 | / | ? | . | . | . | /
CCOC(=O)c1nnn(-c2nonc2-n2cccc2)c1C | . | .[2.3 µM] | . | . | . | .
CC(=O)Nc1ccc2c(c1)OCCO2 | . | . | . | . | . | .
CS(=O)(=O)c1cnc2c(-c3ccc(F)cc3)cnn2c1N | . | 2.4µM | 1.1µM | 0.79µM | ? | ?
O=C(c1ccc2ccccc2c1)N1CCN(Cc2ccccc2)CC1 | / | 21µM | . | ? | . | /
CC(=O)NN1C(=O)c2ccc3c4c(ccc(c24)C1=O)C(=O)N(NC(C)=O)C3=O | / | . | . | . | . | /
Cc1noc(/C=C/c2ccco2)c1S(=O)(=O)N1CCC(C(=O)Nc2ccc(F)c(Cl)c2)CC1 | / | . | / | / | / | .
CCOc1ccc(C(=O)Nc2nnc(NC(=S)Nc3ccccc3)s2)cc1 | . | ? | . | . | . | .
O=C(NCC(c1cccs1)S(=O)(=O)c1ccccc1)c1ccc(C(F)(F)F)cc1 (centres undefined) | / | . | / | / | / | /
COc1cccc(NC(=O)c2oc3ccccc3c2NC(=O)c2ccccc2C)c1 | / | . | / | / | / | .
Cc1ccccc1CC(=O)N1CCN(C(=O)c2ccco2)CC1 | / | . | . | . | . | /
Cc1ccc(NC(=O)N/C=C/c2ccco2)cc1C | . | 11µM | . | . | . | .
COc1ccc(-c2csc(N3C(=N)SCC3=O)n2)cc1 | . | 0.426µM | 0.398µM | 0.447µM | 1.64µM | 1µM
COC(=O)C1=C(c2ccccc2)c2ccccc2S(=O)(=O)N1CC(=O)Nc1cc(C)ccc1C | / | . | / | / | / | .
C=CCn1cc([N+](=O)[O-])nc1C | . | . | . | . | . | .
COCCCN=C1NN=C(c2cc(C)n(Cc3ccco3)c2C)CS1 | . | 2.69µM | . | 6.31µM | 3.26µM | ?
CCOc1ccc(-c2cc(C(=O)N3CCN(C)CC3)c3ccccc3n2)cc1 | ? | 0.6µM | 2.5µM | 2.8µM | ? | 11µM
CC1CCCCN1C(=O)CSc1nnc(-c2ccccc2O)o1 (centres undefined) | / | 21µM | 3.5µM | 2.8µM | 5.2µM | /
SMILES | KinaseGlo FLuc | FLuc modulator | Rab9 prom act | NPC1 prom act | ELG1 genotox | SMN2 splice enh
CC(C)CCNc1nc2c(-c3ccccc3)nnn2c2ccccc12 | / | . | / | / | / | .
CN(C)S(=O)(=O)c1cccc(NC(=S)N/N=C/c2cc(Br)ccc2O)c1 | / | 19µM | . | . | . | /
Cc1ccc2c(c1)COc1c3ccc(C(=O)NC(C)C)cc3nn1-2 | / | 3.01µM | ? | 1.58µM | ? | /
COC(=O)c1cc(C#N)c(OC(C)C)nc1C | . | . | . | . | . | .
COC(=O)c1ccc(COc2ccc3ccc(=O)oc3c2)o1 | / | . | . | . | . | /
CCC(C(=O)OC)n1cnc2c(nnn2-c2cccc(Cl)c2)c1=O (centres undefined) | . | . | . | . | . | .
CCOC(=O)Cn1nc(/C=C/c2ccc(C(C)C)cc2)ccc1=O | . | 11µM | . | . | . | .
